Records with an inconclusive call do not appear. Active and inactive are the calls of the source. Unless noted, calls come from the whole dose curve; as a rule, active = well fitted curve in the direction sought with a large enough effect; inconclusive = small, poorly fitted or top-dose-only effect, or another doubt; inactive = no such curve, though single readings can be large; an effect the other way counts as inactive or inconclusive.
Key:
[1] = qHTS assay for measurement of the activity of small molecule inhibitors on Zika virus induced Caspase-3 activity in human iPSC derived neural progenitor cells (hNPCs) (AID 1224857); note: nearly all actives have a fitted effect of over 65% in size
In short: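 Human iPSC-derived neural progenitor cells pretreated 1 hr with compounds, then infected with Zika virus (2 FFU/cell) for 6 hours at 37 C. Caspase-3/7 measured by Caspase-Glo luminescence; % inhibition calculated from induction scaled to uninfected (0%) and infected (100%) wells.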

[2] = qHTS assay for measurement of the activity of small molecule inhibitors on Zika virus induced Caspase-3 activity in human astrocytoma cells (AID 1224859)
In short: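 SNB-19 astrocytoma cells, 250/well, pretreated 1 h with compounds, then Zika virus at 2 FFU/cell for 6 h at 37 C; Caspase-Glo 3/7 luminescence after 30 min; percent inhibition normalised to uninfected and infected controls.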

[3] = NS1 protein of Zika virus - qHTS assay to identify small molecule inhibitors in human HEK 293 cells (AID 1347053); note: series mostly up to about 46 µM; nearly all actives have a fitted effect of over 55% in size
In short: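 TR-FRET signal from two anti-ZIKV NS1 antibodies quantified NS1 in HEK 293 cells 24 h after MR766 infection at MOI = 0.5; compounds were added 1 h before virus. Uninfected cells and infected cells defined the NS1 normalization range.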

[4] = qHTS of pediatric cancer cell lines to identify multiple opportunities for drug repurposing: Primary screen for TC32 cells (AID 1347089); note: nearly all actives have a fitted effect of over 60% in size
In short: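 TC32 cells, 500-1,000/well in growth medium, compound-treated 48 h at 37 °C; viability from CellTiter-Glo luminescence. Primary screen: MIPE 11-point (0.78 nM–46 µM final), NPC 8-point (0.59 nM–46 µM final); confirmatory at 11-point dilutions.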

[5] = qHTS of pediatric cancer cell lines to identify multiple opportunities for drug repurposing: Primary screen for DAOY cells (AID 1347090); note: series mostly up to about 46 µM; nearly all actives have a fitted effect of over 55% in size
In short: (§1)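 Eight- or eleven-point concentration series, 48 h treatment at 37 degrees C in growth media; readout CellTiter-Glo luminescence. Potency and efficacy were taken from the concentration-response curves.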

[6] = qHTS of pediatric cancer cell lines to identify multiple opportunities for drug repurposing: Primary screen for SJ-GBM2 cells (AID 1347091)
In short: as §1

[7] = qHTS of pediatric cancer cell lines to identify multiple opportunities for drug repurposing: Primary screen for A673 cells (AID 1347092); note: nearly all actives have a fitted effect of over 45% in size
In short: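 A673 cells (500-1,000 cells/well) were treated 48 hours at 37 degrees C with compounds at 11-point (0.78 nM to 46 µM) or 8-point (0.59 nM to 46 µM) dilutions. Viability read by CellTiter-Glo luminescence; concentration-response curves fitted.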

[8] = qHTS of pediatric cancer cell lines to identify multiple opportunities for drug repurposing: Primary screen for SK-N-MC cells (AID 1347093); note: potency is the fitted concentration of half-maximal effect
In short: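 Metabolically active cells were quantified by ATP-dependent luminescence (CellTiter-Glo, 15 min at room temperature) following 48 h treatment. Cells had been plated at 500-1,000 per well and settled for 5 h beforehand.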

[9] = qHTS of pediatric cancer cell lines to identify multiple opportunities for drug repurposing: Primary screen for BT-37 cells (AID 1347094); note: potency is the fitted concentration of half-maximal effect
In short: (§2)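 ATP-based luminescence (CellTiter-Glo) quantifies viability after a 48-hour exposure. Compounds are dosed across 8 or 11 final concentrations; DMSO and 2.3 µM bortezomib serve as controls.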

[10] = qHTS of pediatric cancer cell lines to identify multiple opportunities for drug repurposing: Primary screen for NB-EBc1 cells (AID 1347095)
In short: as §2

[11] = qHTS of pediatric cancer cell lines to identify multiple opportunities for drug repurposing: Primary screen for U-2 OS cells (AID 1347096); note: nearly all actives have a fitted effect of over 50% in size
In short: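 Cells (500-1,000/well) in growth media were settled 5 h at 37 degrees C, then given compounds for 48 h. Viability was read as CellTiter-Glo luminescence. Primary runs used MIPE at 11 points (0.78 nM-46 µM) and NPC at 8 points (0.59 nM-46 µM); follow-ups used 11 points.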

[12] = target: Atrial natriuretic peptide receptor 1 (Homo sapiens) (UniProt P16066); experiment: Natriuretic polypeptide receptor (hNpr1) antagonism - Pilot screen (AID 1347049; calls by dose curve;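 note: HEK293 cells with hNpr1 and GloSensor cGMP luciferase stimulated by 0.1 nM hNppA; agonist-evoked cGMP luminescence read 20 min after hNppA addition; series mostly up to about 58 µM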)
Sequence of Atrial natriuretic peptide receptor 1 (Homo sapiens) (P16066 whole entry, looked up): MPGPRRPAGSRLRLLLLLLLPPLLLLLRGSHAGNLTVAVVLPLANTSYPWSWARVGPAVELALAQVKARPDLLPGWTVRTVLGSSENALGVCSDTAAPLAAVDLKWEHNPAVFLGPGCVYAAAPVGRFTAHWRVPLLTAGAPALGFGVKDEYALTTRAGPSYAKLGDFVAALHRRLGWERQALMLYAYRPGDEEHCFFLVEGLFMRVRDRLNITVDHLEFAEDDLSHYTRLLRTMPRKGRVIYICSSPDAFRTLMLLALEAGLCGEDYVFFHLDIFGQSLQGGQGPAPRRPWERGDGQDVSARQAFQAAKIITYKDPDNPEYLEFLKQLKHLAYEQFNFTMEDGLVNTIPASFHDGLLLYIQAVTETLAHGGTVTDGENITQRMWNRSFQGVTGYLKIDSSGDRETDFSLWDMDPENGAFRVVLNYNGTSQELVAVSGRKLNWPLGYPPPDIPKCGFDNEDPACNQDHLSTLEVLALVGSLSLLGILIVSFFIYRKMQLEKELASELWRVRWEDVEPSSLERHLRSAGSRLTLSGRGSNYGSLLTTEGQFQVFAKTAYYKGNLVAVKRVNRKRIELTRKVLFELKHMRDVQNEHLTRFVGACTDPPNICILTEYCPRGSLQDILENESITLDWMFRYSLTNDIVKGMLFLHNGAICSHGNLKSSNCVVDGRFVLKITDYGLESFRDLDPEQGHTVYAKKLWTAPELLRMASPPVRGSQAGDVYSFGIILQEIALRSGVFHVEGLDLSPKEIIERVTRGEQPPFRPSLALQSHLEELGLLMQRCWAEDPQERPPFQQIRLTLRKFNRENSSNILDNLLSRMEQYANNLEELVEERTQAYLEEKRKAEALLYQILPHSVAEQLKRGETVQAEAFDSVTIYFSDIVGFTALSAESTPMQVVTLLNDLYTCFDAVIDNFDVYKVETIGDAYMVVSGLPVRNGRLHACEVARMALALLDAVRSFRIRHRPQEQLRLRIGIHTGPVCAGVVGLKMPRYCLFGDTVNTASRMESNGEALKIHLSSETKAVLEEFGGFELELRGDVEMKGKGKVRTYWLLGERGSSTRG
In short: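 Cells expressing receptor plus cGMP biosensor are seeded and incubated overnight at 37C, then loaded with GloSensor reagent (2% final) at room temperature for 2 h. Library compounds go on for 30 min. A pre-read precedes agonist (hNppA, 0.1 nM final) and a 20-min readout.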

[13] = target: T1, Tyrosine-protein phosphatase non-receptor type substrate 1 (Homo sapiens) + Leukocyte surface antigen CD47 (Homo sapiens) (UniProt P78324+Q08722); experiment: CD47-SIRPalpha protein protein interaction - LANCE assay qHTS validation (AID 1347057; active = well fitted curve in the direction sought with a large enough effect in the signal ratio, with a control signal flat, not every such curve was filed as active; the % refers to the signal ratio; note: series mostly up to about 38 µM)
T1 sequence (P78324 whole entry, looked up, the tested form may be a part): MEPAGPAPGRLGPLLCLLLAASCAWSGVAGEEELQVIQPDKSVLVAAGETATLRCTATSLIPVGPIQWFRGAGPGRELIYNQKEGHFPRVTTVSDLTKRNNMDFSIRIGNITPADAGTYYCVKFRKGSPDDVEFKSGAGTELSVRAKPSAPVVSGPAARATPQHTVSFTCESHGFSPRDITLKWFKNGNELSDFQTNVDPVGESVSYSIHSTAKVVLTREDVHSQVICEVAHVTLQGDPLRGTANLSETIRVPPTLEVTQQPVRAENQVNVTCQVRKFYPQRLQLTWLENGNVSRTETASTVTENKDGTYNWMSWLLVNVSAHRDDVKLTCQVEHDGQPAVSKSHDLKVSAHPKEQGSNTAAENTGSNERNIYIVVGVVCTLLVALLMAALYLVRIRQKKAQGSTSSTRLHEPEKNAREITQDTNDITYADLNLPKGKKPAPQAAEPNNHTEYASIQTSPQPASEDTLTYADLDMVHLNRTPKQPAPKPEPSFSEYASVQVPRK
T1 sequence (Q08722 whole entry, looked up, the tested form may be a part): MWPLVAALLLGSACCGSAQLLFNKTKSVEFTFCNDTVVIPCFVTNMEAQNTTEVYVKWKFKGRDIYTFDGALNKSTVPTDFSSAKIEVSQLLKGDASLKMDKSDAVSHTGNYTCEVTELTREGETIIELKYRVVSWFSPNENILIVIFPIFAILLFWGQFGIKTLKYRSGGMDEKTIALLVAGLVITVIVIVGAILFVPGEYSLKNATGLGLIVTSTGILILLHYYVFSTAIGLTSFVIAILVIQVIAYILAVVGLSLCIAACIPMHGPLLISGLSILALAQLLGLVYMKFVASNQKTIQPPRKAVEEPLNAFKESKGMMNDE
In short: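 Inhibition of soluble CD47/SIRPalpha ectodomain association by titrated compounds, measured as 665/615 nm time-resolved FRET ratio after sequential 30 min room-temperature incubations.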

[14] = target: T1, Tyrosine-protein phosphatase non-receptor type substrate 1 (Homo sapiens) + Leukocyte surface antigen CD47 (Homo sapiens); experiment: CD47-SIRPalpha protein protein interaction - HTRF assay qHTS validation (AID 1347058; active = well fitted curve in the direction sought with a large enough effect in the signal ratio, not every such curve was filed as active; the % refers to the signal ratio; note: series mostly up to about 38 µM)
In short: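 Soluble extracellular domains (6His-CD47, Avi-tag-biotinylated SIRPalpha) in PBS pH 7.4 with 0.05% IGEPAL CA-630. Compounds were preincubated 30 min at RT with CD47 and anti-His-Eu, then SIRPalpha and SAV-XL665 were added. TR-FRET 665/615 ratio.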

[15] = target: T1, Tyrosine-protein phosphatase non-receptor type substrate 1 (Homo sapiens) + Leukocyte surface antigen CD47 (Homo sapiens); experiment: CD47-SIRPalpha protein protein interaction - Alpha assay qHTS validation (AID 1347059);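 note: bead proximity luminescence from CD47 binding SIRPalpha after compound preincubation with SIRPalpha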
In short: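 In PBS (pH 7.4) with 0.05% IGEPAL CA-630, compound is preincubated with biotin-Avi-SIRPalpha ectodomain before His-CD47 ectodomain and affinity beads are added. Light-protected room-temperature incubations; AlphaScreen readout.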

[16] = target: Parathyroid hormone/parathyroid hormone-related peptide receptor (Homo sapiens) (UniProt Q03431); experiment: qHTS for PTHR1 Agonists: Optimization Screen against the NCGC LOPAC library (AID 1347079);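 note: GloSensor cAMP luminescence in HEK-293 GP2 cells expressing human PTHR1 with IBMX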
Sequence of Parathyroid hormone/parathyroid hormone-related peptide receptor (Homo sapiens) (Q03431 whole entry, looked up): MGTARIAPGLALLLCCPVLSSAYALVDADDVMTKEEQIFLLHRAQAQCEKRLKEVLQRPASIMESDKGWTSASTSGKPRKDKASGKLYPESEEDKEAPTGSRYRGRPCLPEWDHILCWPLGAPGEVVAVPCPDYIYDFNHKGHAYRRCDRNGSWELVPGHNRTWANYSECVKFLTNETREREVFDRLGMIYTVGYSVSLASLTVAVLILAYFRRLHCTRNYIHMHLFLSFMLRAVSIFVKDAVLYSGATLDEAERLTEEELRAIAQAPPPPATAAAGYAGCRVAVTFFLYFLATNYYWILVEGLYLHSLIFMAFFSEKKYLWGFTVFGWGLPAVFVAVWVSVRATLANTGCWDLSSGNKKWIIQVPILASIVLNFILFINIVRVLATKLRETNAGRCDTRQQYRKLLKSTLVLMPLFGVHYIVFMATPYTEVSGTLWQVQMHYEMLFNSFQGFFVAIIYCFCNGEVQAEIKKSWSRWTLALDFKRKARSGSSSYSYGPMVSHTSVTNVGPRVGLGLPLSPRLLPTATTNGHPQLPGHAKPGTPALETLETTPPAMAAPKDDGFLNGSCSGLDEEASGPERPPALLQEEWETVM
In short: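 HEK-293 GP2 cells, PTHR1 + GloSensor cAMP; 3000 cells/well, o/n. Luciferin + IBMX 0.5mM each (stock), 1 hr 37C. Cpd titration, 1 hr 37C. Lum after 15 min RT. Ctrl M-PTH(1-15) top 10uM.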

Measured: Potency

CCOc1c(N2CCOCC2)cnn(C)c1=O
not listed: [12] | [13] | [14] | [15] | [16]
inactive: all other assays above

O=C1CCCc2c(O)cccc21
not listed: [11] | [12] | [13] | [14] | [15] | [16]
inactive: all other assays above

CN1Cc2cc(C(=O)N3CCC(C4CCNCC4)CC3)ccc2N[C@@H](CC(=O)O)C1=O
not listed: [12] | [13] | [14] | [15] | [16]
inactive: all other assays above

Nc1ncnc2c1ncn2Cc1c(F)cccc1Cl
not listed: [12] | [13] | [14] | [15] | [16]
inactive: all other assays above

Cc1sccc1Br
not listed: [12] | [13] | [14] | [15] | [16]
inactive: all other assays above

Cc1onc(-c2ccccc2)c1C(=O)Cl
not listed: [11] | [12] | [13] | [14] | [15] | [16]
inactive: all other assays above

CC(C)(C)NCC(O)COc1ccccc1OCC1CCCO1 (stereo not drawn)
not listed: [12] | [13] | [14] | [15] | [16]
inactive: all other assays above

CCN1CCCC1CN (stereo not drawn)
not listed: [12] | [13] | [14] | [15] | [16]
inactive: all other assays above

C[C@H]1C[C@H]2[C@@H]3CCC4=CC(=O)C=C[C@]4(C)[C@H]3C(=O)C[C@]2(C)[C@@]1(O)C(=O)CO
not listed: [12] | [13] | [14] | [15] | [16]
inactive: all other assays above

OC1(c2ccccc2)CCNCC1
not listed: [12] | [13] | [14] | [15] | [16]
inactive: all other assays above

CCN(CC)CCNC(=O)c1ccc(NS(C)(=O)=O)cc1
inactive: [1] | [2] | [12] | [3] | [13] | [14] | [15] | [16]

Oc1cccc2[nH]ccc12
not listed: [12] | [13] | [14] | [15] | [16]
inactive: all other assays above

CCCCOC(=O)CCCCCCCCC(=O)OCCCC
not listed: [12] | [13] | [14] | [15] | [16]
inactive: all other assays above

Cc1ccc(C(C)OC(=O)C2(C)CCC(C(=O)O)C2(C)C)cc1 (stereo not drawn)
not listed: [12] | [13] | [14] | [15] | [16]
inactive: all other assays above

Cc1cc(CCCOc2c(C)cc(-c3noc(C(F)(F)F)n3)cc2C)on1
not listed: [11] | [12] | [13] | [14] | [15] | [16]
inactive: all other assays above

CC(=O)N(c1onc(C)c1C)S(=O)(=O)c1ccc(N)cc1
not listed: [11] | [12] | [13] | [14] | [15] | [16]
inactive: all other assays above

CC(NN)c1ccccc1 (stereo not drawn)
not listed: [12] | [13] | [14] | [15] | [16]
inactive: all other assays above

Cc1cccc(C)c1NC(=O)c1ccc(N)cc1
not listed: [12] | [13] | [14] | [15] | [16]
inactive: all other assays above

CCCCCCCC(=O)[O-].CCCCCCCC(=O)[O-].[Zn+2]
not listed: [12] | [13] | [14] | [15] | [16]
inactive: all other assays above

CC[N+]1(CC)CCC(=C(c2ccccc2)c2ccccc2)C1C (stereo not drawn)
active: [8] 18.8 µM
not listed: [12] | [13] | [14] | [15] | [16]
inactive: all other assays above

CN1N=C(C(N)=O)CCC1=O
not listed: [12] | [13] | [14] | [15] | [16]
inactive: all other assays above

O=C(CS(=O)Cc1ccco1)NC/C=C\COc1cc(CN2CCCCC2)ccn1 (stereo not drawn)
not listed: [12] | [13] | [14] | [15] | [16]
inactive: all other assays above

CCCc1ncc(C(=O)O)s1
not listed: [12] | [13] | [14] | [15] | [16]
inactive: all other assays above

O=C1CC2(CCCC2)CC(=O)N1CCNCC1COc2ccccc2O1 (stereo not drawn)
not listed: [12] | [13] | [14] | [15] | [16]
inactive: all other assays above

CN(C)CCCOC1(Cc2ccccc2)CCCCCC1
not listed: [12] | [13] | [14] | [15] | [16]
inactive: all other assays above

Cn1c(=O)c2c(ncn2CC(=O)O)n(C)c1=O
not listed: [12] | [13] | [14] | [15] | [16]
inactive: all other assays above

CC(Oc1c(Cl)cccc1Cl)C1=NCCN1 (stereo not drawn)
not listed: [12] | [13] | [14] | [15] | [16]
inactive: all other assays above

NS(=O)(=O)c1cc(C(=O)NN2C[C@H]3[C@H]4CCC(C4)[C@H]3C2)ccc1Cl
not listed: [12] | [13] | [14] | [15] | [16]
inactive: all other assays above

COc1cc(/C=C/C(N)=O)cc(OC)c1OC
active: [9] 0.001 µM
not listed: [12] | [13] | [14] | [15] | [16]
inactive: all other assays above

O=C(O)Cn1cnnn1
not listed: [12] | [13] | [14] | [15] | [16]
inactive: all other assays above

CC(C)(Oc1ccc(Cl)cc1)C(=O)OCCCOC(=O)C(C)(C)Oc1ccc(Cl)cc1
not listed: [12] | [13] | [14] | [15] | [16]
inactive: all other assays above

CN1CC(=O)N2[C@H](c3ccc4c(c3)OCO4)c3[nH]c4ccccc4c3C[C@@H]2C1=O
not listed: [12] | [13] | [14] | [15] | [16]
inactive: all other assays above

CC(CC(C#N)(c1ccccc1)C(C)C)N(C)C (stereo not drawn)
not listed: [12] | [13] | [14] | [15] | [16]
inactive: all other assays above

CCCCNc1ccc(C(=O)OCCN(CC)CC)cc1
not listed: [12] | [13] | [14] | [15] | [16]
inactive: all other assays above

CCOC(=O)C(=O)CCCCCCl
not listed: [12] | [13] | [14] | [15] | [16]
inactive: all other assays above

Cc1c(N)cccc1C(F)(F)F
not listed: [12] | [13] | [14] | [15] | [16]
inactive: all other assays above

Cc1cc(=O)oc2cc(O[C@@H]3SC[C@@H](O)[C@H](O)[C@H]3O)ccc12
not listed: [12] | [13] | [14] | [15] | [16]
inactive: all other assays above

CCCCOCCOC(=O)c1cccnc1
not listed: [12] | [13] | [14] | [15] | [16]
inactive: all other assays above

COc1ccc(/C(C)=C/C(=O)O)c(OC)c1
not listed: [12] | [13] | [14] | [15] | [16]
inactive: all other assays above

Cc1ccc(/C=N/n2c(-c3ccccc3)csc2=S)cc1
not listed: [12] | [13] | [14] | [15] | [16]
inactive: all other assays above

— PubChem BioAssay (NCATS)
